Hits are enriched below; roughly 4.8% of the tested compounds scored in any of these assays.
SMARCA2 act = SMARCA2 (BRM) function activators, primary screen, cell-based, luminescence, high throughput; MG213 cells, MMTV-luciferase reporter, dexamethasone, overnight; activation, % at 9.1 µM; 1% of 370,000 active; in the data active = activation above about 7.8%;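 also: 0% = vehicle wells and 100% = reference activator wells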
DAX1 inh-1 = DAX1 (NR0B1) inhibitors, primary screen, cell-based, HEK293, Gal4-DAX1, luciferase luminescence | HEK293 Gal4-DAX1 luciferase reporter | inhibition, % at 6.75 µM | 0.99% of 340,000 active | Nuclear receptor subfamily 0 group B member 1 (Homo sapiens), P51843;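 active = inhibition above the mean over all tested compounds plus 3 SD, cut at about 4.2% in these data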;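 also: 0% = DAX1-transfected cells with DMSO and 100% = empty-vector control cells with DMSO; inhibition shows as a rise in luminescence from relieved DAX1 repression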
Target sequence (P51843 207-470 limits assumed): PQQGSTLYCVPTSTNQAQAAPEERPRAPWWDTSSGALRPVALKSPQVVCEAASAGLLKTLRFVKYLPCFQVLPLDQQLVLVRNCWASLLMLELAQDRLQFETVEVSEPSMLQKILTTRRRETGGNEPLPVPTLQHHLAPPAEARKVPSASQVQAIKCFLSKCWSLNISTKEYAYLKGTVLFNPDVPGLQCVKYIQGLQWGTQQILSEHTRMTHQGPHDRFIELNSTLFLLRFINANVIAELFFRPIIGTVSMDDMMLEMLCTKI
ssDAF12 agonist = S. stercoralis DAF-12 nuclear receptor activators, primary screen, cell-based, luminescence, HEK293, GRIP1 co-expression, lit1-tk-luc; HEK293 ssDAF-12/GRIP1 lit1-tk-luc reporter; % of 3 µM dafachronic acid response; activation, % at 6.8 µM; 1% of 370,000 active; AID 652126, 2013;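 active = activation above the mean over all tested compounds plus 3 SD, cut at about 0.9% in these data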;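 also: 0% = DMSO-only wells and 100% = 3 µM delta7-dafachronic acid wells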
DAX1 inh-2 = DAX1 (NR0B1) inhibitors on StAR promoter, primary screen, cell-based, luminescence, SF-1 (NR5A1), full-length DAX-1. 1.1% of 370,000 active. HEK293T StAR-luciferase reporter, SF-1/DAX-1 repression relief. inhibition, % at 6.8 µM;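 active = inhibition above the mean over all tested compounds plus 3 SD, cut at about 3.6% in these data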;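 also: 0% = DAX-1 cells with DMSO and 100% = cells lacking DAX-1 with DMSO; higher inhibition means more luminescence from relief of DAX-1 repression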
hcDAF12 agonist = H. contortus DAF-12 nuclear receptor activators, primary screen, cell-based, luminescence, HEK293, lit1-tk-luc reporter. HEK293 hcDAF-12 lit1-tk-luc reporter; 0% DMSO, 100% Δ7-dafachronic acid. activation, % at 6.8 µM. 1.4% of 370,000 active;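 active = activation above the mean of all tested compounds plus 3 SD, cut at about 5.5% in these data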;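 also: 100% = response to 3 µM Δ7-dafachronic acid high control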
hgDAF-12 ag = H. glycines DAF-12 receptor agonists, primary screen, cell-based, luminescence, HEK293, GAL4 fusion, UAS-luciferase | Nuclear hormone receptor DAF-12 (Heterodera glycines), GAL4 fusion | HEK293 GAL4-hgDAF12 UAS-luciferase reporter, agonist luminescence; normalized to butyrate control | activation, % at 6.8 µM | 1.8% of 370,000 active | AID 687014, 2013;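 active = activation above a cutoff set at the mean of all screened compounds plus 3 SD, cut at about 10% in these data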;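 also: 0% = DMSO wells and 100% = sodium butyrate wells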
The depositor's hits bear a star; · = not tested or not shown.

SMILES	SMARCA2 act	DAX1 inh-1	ssDAF12 agonist	DAX1 inh-2	hcDAF12 agonist	hgDAF-12 ag
O=C(C1CCN(S(=O)(=O)c2cccc3cccnc23)CC1)N1CCN(c2ccccc2)CC1	-2	2	-1	0	1	12*
COc1ccc(NC(=O)c2ccco2)cc1NC(=O)COc1ccccc1[N+](=O)[O-]	-2	4.6*	-1	0	1	-1
Cn1nnc2cc(C(=O)Nc3ccccc3)ccc21	6	2	0.9*	2	2	11*
O=C(/C=C/Nc1ccc(F)c(F)c1)c1ccc(Br)cc1	3	1	-1	3	5	12*
CC(=O)Nc1ccc(NC(=O)C(=O)N/N=C/c2cccnc2)cc1	0	·	0	0	-1	-1
CCOC(=O)Cn1nnnc1C(C(C)C)N(Cc1cccs1)Cc1cc2cc(C)ccc2[nH]c1=O (stereo not drawn)	-1	4.3*	-2	-1	0	-1
COC(=O)c1c(-c2ccccc2)c[nH]c1C	6	4.8*	0	0	-1	-1
CC(=O)c1ccc(N(CC(=O)NC2CCS(=O)(=O)C2)S(=O)(=O)c2ccc(C)cc2)cc1 (stereo not drawn)	-4	2	-1	0	1	2
CN(C)S(=O)(=O)c1cccc(C(=O)NCCNC(=O)c2cccc(S(=O)(=O)N(C)C)c2)c1	-1	-1	-1	0	-1	-2
O=C1CCNc2c(Cl)cccc21	-5	0	0	0	2	1
COc1cc(OC)cc(C(=O)Nc2ccc(-c3nc4ccccc4o3)cc2)c1	0	-2	-2	0	-2	-5
Cc1ccccc1N1CCN(S(=O)(=O)c2ccc3c(c2)oc(=O)n3C)CC1	0	·	-2	-1	-3	-2
CC1(C(=O)Nc2cccc(Oc3ccccc3)c2)CCN1C1Cc2ccccc2C1 (stereo not drawn)	-2	·	-1	-1	3	0
COc1ccc(CNC(=O)C2Cc3cc(S(=O)(=O)N4CCCC4)ccc3N2C(C)=O)c(OC)c1 (stereo not drawn)	-2	0	-1	0	-2	0
CN(C(=O)CSc1nnnn1-c1ccc(O)cc1)C1CCS(=O)(=O)C1 (stereo not drawn)	-3	0	-1	0	-1	3
COc1ccc(S(=O)(=O)NCCC(=O)NC2CCCCC2C)cc1[N+](=O)[O-] (stereo not drawn)	-2	0	-2	-1	-1	0
O=C(/C=C/c1ccc2c(c1)OCO2)Nc1nc2ccc(F)cc2s1	4	4.8*	1	2	3	7
Cc1ccc(S(=O)(=O)N2CCC(C(=O)OCC(=O)N3C(C)CCCC3C)CC2)cc1C (stereo not drawn)	-3	0	-1	0	-3	1
Cn1c(NC(=O)C[n+]2cc(-c3ccc(Cl)cc3)n3c2CCC3)cc(=O)n(C)c1=O	0	0	-1	0	1	-1
CC/C(=N/NC(=O)c1ccccc1)c1ccc(OCCN2CCOCC2)cc1	3	1	1.6*	2	2	10
Oc1ccc(Oc2ccccc2F)c2cccnc12	·	·	-1	·	5.7*	2
CC(C)CC1CC(C)(c2csc(NNC(=O)c3ccccc3)n2)OC1=O (stereo not drawn)	0	-1	-2	0	-1	-3
Cc1ccc(NC(=O)O/N=C/c2ccc(N(C)C)cc2)cc1	7	3	0	2	2	13*
C[C@H]1CN([C@@H](C)CO)C(=O)CCCn2nncc2CO[C@H]1CN(C)C(=O)c1cc(-c2ccccc2)on1	-3	1	0	1	-1	0
Cc1ccc2c(c1)/C(=C/c1ccco1)C(=O)N2	3	5.1*	-2	-1	0	0
SMILES	SMARCA2 act	DAX1 inh-1	ssDAF12 agonist	DAX1 inh-2	hcDAF12 agonist	hgDAF-12 ag
CCn1cc(C(=O)N2CCN(c3ccccc3OC)CC2)c2cc(OC)c(OC)cc2c1=O	0	4.4*	-2	-1	-1	0
Nc1nc2ccccc2cc1C(=O)NCc1cccs1	-3	·	-1	-3	-2	-7
CC(NC(=O)NC(=O)c1cccc(Cl)c1)c1ccccc1 (stereo not drawn)	-2	0	-1	0	-3	-1
NC(=O)C1CC12c1ccccc1-c1ccccc12 (stereo not drawn)	-2	2	-1	1	-2	-2
COc1cc(/C=N/Nc2ccccn2)cc(OC)c1O	-2	0	-1	-1	2	1
Cc1cccc(C)c1NC(=O)NS(=O)(=O)c1ccccc1	0	1	-1	0	0	-2
Cc1ccc(-n2c(COc3ccccc3)nnc2SCC(=O)Nc2ccccc2-c2ccccc2)cc1	-5	·	-2	-2	-2	3
O=C1C=C(OCCCl)CC(c2cccc(Cl)c2)O1 (stereo not drawn)	7	·	-1	0	0	0
Cc1cc(N=Nc2ccccc2)cc(C)c1NC(=O)C(F)(F)F	0	5.1*	0	3	2	9
O=[N+]([O-])c1ccc(/C=N/NC(=S)Nc2ccccc2C(F)(F)F)o1	-1	4.2*	-1	-1	0	-1
CCn1c(CNC(=O)c2ccc(Cl)cc2)nnc1SCC(=O)N1CCOCC1	0	1	-1	4.5*	0	0
CC(C)=CC(=O)Nc1c(C)cc(C)cc1Cl	-1	4.6*	-1	0	2	-2
CCOC(=O)CC1CCCCN1Cc1cn[nH]c1-c1ccc(F)cc1F (stereo not drawn)	-3	4.7*	-1	0	-2	-4
COc1ccc(C2C(C(=O)NCCN(C)C)c3ccccc3C(=O)N2C)cc1OC (stereo not drawn)	-1	4.6*	-1	-2	-1	1
Cc1ccc(-c2noc(C3CCCN(C(=O)c4ccccc4Br)C3)n2)o1 (stereo not drawn)	0	0	1.7*	1	0	1
O=c1[nH]c(CSc2cccc[n+]2[O-])nc2ccccc12	-1	2	0	1	5	3
CC(C)c1ccc(N(CC(=O)NCCc2ccccc2)C(=O)c2csnn2)cc1	7.8*	1	-1	0	0	2
O=C(NCc1csc2ccc(Cl)cc12)Nc1ccccc1	3	2	-2	0	-1	0

Screening results from PubChem.
